Compound activity as filed in PubChem BioAssay.
Most compounds without a hit are left out; they make up all but 5.4% or so of the library.
HSF1 activator – increases HSF-1 driven luciferase reporter signal | NIH3T3-HGL HSF-1 luciferase reporter, MG132, 8 h; 100% = twice DMSO control signal | AID 504408 | actives 1.7% (n = 300,000) | activation, % at 9 µM;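 active = mean replicate activation of at least 50% with a set share of replicates each reaching 50%; inconclusive = only one of those two conditions met; inactive = mean below 50% and too few replicates reaching it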
AHR act – activates the human aryl hydrocarbon receptor; actives 2.5% (n = 320,000); AID 2796; P35869; activation, % at 5 µM; AHR-responsive luciferase reporter cells, luminescence; in the data active = activation above about 47%
DAX1 inh – inhibitors of human orphan nuclear receptor DAX1 (NR0B1); HEK293 Gal4-DAX1 luciferase reporter, luminescence; P51843; AID 504766; actives 0.99% (n = 340,000); inhibition, % at 6.75 µM;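 active = inhibition above the mean over all tested compounds plus 3 SD, cut at about 4.2% in these data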;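 also: inhibition shows as a rise in luminescence from relieved DAX1 repression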
Target sequence (P51843 207-470 limits assumed): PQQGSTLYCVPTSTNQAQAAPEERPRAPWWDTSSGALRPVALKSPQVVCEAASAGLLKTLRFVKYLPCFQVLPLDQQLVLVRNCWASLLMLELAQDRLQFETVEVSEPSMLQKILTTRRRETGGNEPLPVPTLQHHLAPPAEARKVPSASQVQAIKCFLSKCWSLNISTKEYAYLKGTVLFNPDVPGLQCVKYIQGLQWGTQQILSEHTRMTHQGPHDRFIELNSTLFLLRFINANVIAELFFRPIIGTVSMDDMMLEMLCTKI
HSF1 inh – HSF1 inhibition | NIH3T3-HGL HSE-luciferase, MG132-induced, luminescence 8 h; active compounds read low | activity change, negative = inhibition, % at 7.5 µM (by protocol) | actives 0.77% (n = 300,000);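 active = more than half of replicate wells show activity change below -50%, luminescence cut by over half; inconclusive = some wells, but at most half, below -50%; inactive = no replicate well below -50%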;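 also: luciferase reports HSF-1 transcriptional activity via heat shock element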
GAA850 FXN act – increases GAA850 frataxin promoter reporter activity; activation, % at 6 µM; actives 0.56% (n = 360,000); AID 540364; HEK293 lucGAA850 FXN promoter luciferase reporter, 24 h; percent of 10 µM SAHA response;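 active = activation above the average of all compounds screened plus 3 SD, cutoff fixed separately per campaign, cut at about 7.5% in these data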
AHR act confirm – confirmation of human aryl hydrocarbon receptor activators; shares compounds with AHR act; human cells, AHR-responsive luciferase reporter, luminescence; activation, % at 9 µM; actives 87% (n = 2,300); AID 2845; in the data active = activation above about 49%;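 also: HepG2 hepatoma cells carrying a DRE-driven firefly luciferase reporter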
PXR act counter – PXR activation, counter-screen for AHR activators. shares compounds with AHR act. cell-based PXR reporter, luciferase luminescence. activation, % at 11.6 µM. actives 88% (n = 2,300). AID 434939; in the data active = activation above about 11%;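 also: human hepatoma DPX-2 cells expressing full-length human PXR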
Target sequence (O75469 whole entry, looked up): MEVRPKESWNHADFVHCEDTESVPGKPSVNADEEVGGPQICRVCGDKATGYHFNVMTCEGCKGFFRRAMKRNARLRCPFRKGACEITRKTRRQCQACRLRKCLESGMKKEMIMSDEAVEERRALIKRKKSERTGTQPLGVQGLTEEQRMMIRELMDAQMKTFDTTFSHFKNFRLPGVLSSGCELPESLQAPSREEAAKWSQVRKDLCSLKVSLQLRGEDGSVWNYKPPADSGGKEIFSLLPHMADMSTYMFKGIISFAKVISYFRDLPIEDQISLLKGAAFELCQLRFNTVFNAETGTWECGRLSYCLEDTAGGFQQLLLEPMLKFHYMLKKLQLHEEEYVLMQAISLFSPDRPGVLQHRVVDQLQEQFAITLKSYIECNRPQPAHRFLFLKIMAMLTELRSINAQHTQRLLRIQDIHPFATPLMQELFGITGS
Hits are given with their value; 0 = inactive; ? = inconclusive; - = no result shown.

SMILES | HSF1 activator | AHR act | DAX1 inh | HSF1 inh | GAA850 FXN act | AHR act confirm | PXR act counter
Cc1ccccc1Nc1nc(-c2ccccc2)c(C(=O)Nc2cccnc2)s1 | 0 | 81 | 0 | 0 | 0 | 57 | 65
O=C(Nc1ccccc1Oc1ccccc1)[C@@H]1O[C@H](CO)[C@H](O)[C@H](O)[C@H]1O | - | - | - | - | 0 | - | -
CCN1C(=O)C(CC(=O)Nc2ccc(OC)cc2)N(Cc2ccc(OC)c(OC)c2)C1=S (stereo unspecified) | 0 | 0 | - | 0 | 0 | - | -
COc1cccc(-c2nn(C)c3sc(C(=O)NCc4ccco4)cc23)c1 | 0 | 95 | 0 | 0 | 0 | 130 | 44
COc1ccccc1-c1nc(-c2ccncc2)no1 | 0 | 80 | 0 | 0 | 0 | 83 | 35
Clc1ccc(-n2nnc(-c3cccnc3)n2)cc1Cl | 0 | 112 | 0 | 0 | 0 | 135 | 38
COc1ccc(C(=O)OCC(N)=O)cc1[N+](=O)[O-] | 0 | 0 | 0 | 0 | 0 | - | -
CC(=O)Nc1ccc(/C=C/c2noc(-c3ccccc3O)n2)cc1 | 0 | 0 | 0 | 0 | 0 | - | -
O=c1c2[nH]c3ccc(F)cc3c2ncn1CCCn1ccnc1 | 0 | 96 | 0 | 0 | 0 | 81 | 18
Cc1cccc(NC(=O)CN2C(=O)N/C(=C/c3ccc(C)o3)C2=O)c1 | 0 | 0 | 0 | 0 | 0 | - | -
Fc1ccc(N2CCN(c3nc(-c4ccco4)cc(C(F)(F)F)n3)CC2)cc1 | 0 | 115 | 0 | 0 | 0 | 105 | 14
O=C(NCc1ccc2c(c1)OCO2)c1ccc(Br)o1 | 0 | 0 | 0 | 0 | 0 | - | -
C=CCn1cc(/C=N/N2C(=O)C3C4C=CC(C4)C3C2=O)c2ccccc21 (stereo unspecified) | 0 | 0 | 0 | 0 | 0 | - | -
COc1ccc(-c2ccc3oc(-c4ccsc4)c(-c4ccc(Br)nc4)c3c2)cc1 | - | 102 | - | - | - | 97 | 26
CC(C)CCNC(=O)C1(C)CCN1Cc1ccc(-c2ccccn2)cc1 (stereo unspecified) | - | - | - | - | 0 | - | -
Cc1ccc(C(C)C)c(OCC(O)CN2CC(C)OC(C)C2)c1 (stereo unspecified) | 0 | 0 | 0 | 0 | 0 | - | -
O=C(NCC1CCCO1)C(c1cccs1)N(C(=O)c1ccc(CN2CCOCC2)o1)c1ccc(Cl)cc1 (stereo unspecified) | 0 | 0 | 0 | 0 | 0 | - | -
CCC(C)C(=O)Nc1nc(C)c(-c2csc(Nc3cc(Cl)ccc3OC)n2)s1 (stereo unspecified) | 0 | 85 | 0 | 0 | 0 | 56 | 30
Cn1cc(-c2nc3ccccc3[nH]2)c2ccccc21 | 0 | 138 | 0 | 0 | 0 | 122 | 64
O=C(CC1Sc2ccccc2NC1=O)Nc1ccccc1[N+](=O)[O-] (stereo unspecified) | 0 | 152 | 0 | 0 | 0 | 111 | 38
c1ccc(Nc2nc(-c3ccncc3)cs2)cc1 | 0 | 0 | 0 | 0 | 0 | - | -
CC(=O)c1c(C)[nH]c(C(=O)Nc2ccc(F)cc2F)c1C | 0 | 98 | 0 | 0 | 0 | 131 | 38
COc1ccc(C(=O)C(=NNc2ccccc2)c2ccc(OC)cc2)cc1 | - | - | 0 | - | 0 | - | -
O=C(c1ccccc1)N1CCN(C(=S)NCc2ccco2)CC1 | 0 | 0 | 0 | 0 | 0 | - | -
C=CCC[C@@H](Cc1ccc(F)cc1)C(=O)OC[C@@H]1CCCN1C(=O)[C@@H](CC=C)CC(=O)N[C@@H](CO)Cc1ccccc1 | - | 0 | 0 | - | 0 | - | -
SMILES | HSF1 activator | AHR act | DAX1 inh | HSF1 inh | GAA850 FXN act | AHR act confirm | PXR act counter
Cc1oc(-c2ccc3ccccc3c2)nc1CN(C)C(C)c1ccncn1 (stereo unspecified) | 0 | 115 | 0 | 0 | 0 | 98 | 43
ClCCn1cnc2c(SCc3ccccc3)ncnc21 | - | - | 0 | - | 0 | - | -
CCOC(=O)c1ccccc1NC(=O)CSC(C)C(=O)Nc1cc(C)on1 (stereo unspecified) | 0 | 0 | 0 | 0 | 0 | - | -
COC(=O)CCN(C(=O)c1ccc2c(c1)OCO2)c1ccccn1 | 0 | 0 | 0 | 0 | 0 | - | -
N#Cc1ccsc1NC(=O)CCN1C(=O)C2CCCCC2C1=O (stereo unspecified) | - | 0 | 0 | - | 0 | - | -
CCCNc1c(NS(=O)(=O)c2ccc3c(c2)CCCC3)c(=O)oc2ccccc12 | 0 | 0 | 0 | 0 | 0 | - | -
COc1cccc(/C=N/n2c(=O)[nH]c3ccccc32)c1OC | 0 | 118 | 4.9 | 0 | 0 | 94 | 18
CC(C)CCCC(C)NC(=O)c1cc(S(=O)(=O)N2CCCCC2)ccc1N1CCOCC1 (stereo unspecified) | - | 0 | 0 | - | 0 | - | -
O=c1[nH]c(-c2ccc(O)cc2)nc2scc(-c3cccs3)c12 | 0 | 124 | 0 | 0 | 0 | 86 | 23
O=C(N/N=C/c1ccc2c(c1)OCO2)c1ccc(Br)o1 | 0 | 175 | 0 | 0 | 0 | 120 | 22
COc1ccccc1NC(=O)c1ccc(-c2ccc(Br)cc2)o1 | 0 | 99 | 0 | 0 | 0 | 105 | 11
NCC(=O)Nc1ccc(Cl)cc1C(=O)c1ccc[nH]1 | 0 | - | 0 | 0 | 0 | - | -
CN(C(=O)c1ccccc1C(=O)OCC(=O)Nc1cccc(Br)c1)c1ccccc1 | - | 0 | 0 | - | 0 | - | -
Cc1ccc(-c2nc3cc(C)ccc3o2)cc1 | 0 | 0 | 0 | 0 | 0 | - | -
CC(C)Cc1ccc(-c2ccc3nccn3c2)cc1 | - | - | - | - | 0 | - | -
O=[N+]([O-])c1cccc2ccc(/C=C/c3ccc(F)cc3)nc12 | 0 | 186 | 0 | 0 | 0 | 229 | 19
COc1ccc(NC(=O)c2oc3ccccc3c2NC(=O)C2CC2)cc1OC | 0 | 0 | 0 | 0 | 0 | - | -
COc1ccc(/C=C/C(=O)NC(=S)NNC(=O)c2cccs2)cc1 | 0 | 94 | 0 | 0 | 0 | 0 | 0
CCC(C)C(=O)Nc1nc(C)c(-c2csc(Nc3cc(OC)ccc3OC)n2)s1 (stereo unspecified) | 0 | 83 | 0 | 0 | 0 | 61 | 53
COc1ccccc1-c1noc(-c2cc(OC)c(OC)c(OC)c2)n1 | 0 | 0 | 0 | 0 | 0 | - | -
CS(=O)(=O)c1ccc(C(=O)OCC(=O)NC(=O)C2COc3ccccc3O2)cc1[N+](=O)[O-] (stereo unspecified) | - | 0 | 0 | - | 0 | - | -
Cc1nc2ccccc2c(=O)n1NC(=O)Cc1ccc([N+](=O)[O-])cc1 | 0 | 0 | 0 | 0 | 0 | - | -
COc1ccccc1S(=O)(=O)N(C)C[C@H]1OCc2cn(nn2)CCCC(=O)N([C@@H](C)CO)C[C@@H]1C | - | - | 0 | - | 0 | - | -
CCCNC(=O)C1(C)CCCN(C(=O)c2cc(C)nn2C(C)(C)C)C1 (stereo unspecified) | - | - | - | - | 0 | - | -
Nc1ccc(-c2nc3c(ccc4ccccc43)[nH]2)cc1 | 0 | 83 | 0 | 0 | 0 | 60 | 0
C=CCn1cc(/C=C2/NC(=O)NC2=O)c2ccccc21 | 0 | 97 | 0 | 0 | 0 | 91 | 35
COc1cc(NC(=O)C(C)Oc2ccccc2)c(OC)cc1NC(=O)c1ccccc1 (stereo unspecified) | 0 | 82 | 0 | 0 | 0 | 100 | 14
C[C@H](NC(=O)[C@@H]1CSC2c3ccccc3C(=O)N21)C(=O)NCCc1ccccc1 (stereo partly specified) | 70 | 124 | 0 | 0 | 0 | 107 | 59
CC(=O)Nc1ccc(NC(=O)c2cc([N+](=O)[O-])cc([N+](=O)[O-])c2)cc1 | 0 | 0 | 0 | 0 | 0 | - | -
